Only some compounds are listed: those with a hit (about 6% of all), similar ones and a draw of the others.
PLK1 PBD inh = PLK1 (human) polo-box domain binding inhibition. P53350. Plk1 PBD binding of FITC phosphopeptide, fluorescence polarization. Potency, µM, for inactives: max response, negative = inhibition, most hits filed as inhibitors. hit rate 2.8% among 360,000. AID 720504; note: series mostly up to about 57 µM; nearly all actives have a fitted effect of over 65% in size
Target sequence (P53350 whole entry, looked up, the tested form may be a part): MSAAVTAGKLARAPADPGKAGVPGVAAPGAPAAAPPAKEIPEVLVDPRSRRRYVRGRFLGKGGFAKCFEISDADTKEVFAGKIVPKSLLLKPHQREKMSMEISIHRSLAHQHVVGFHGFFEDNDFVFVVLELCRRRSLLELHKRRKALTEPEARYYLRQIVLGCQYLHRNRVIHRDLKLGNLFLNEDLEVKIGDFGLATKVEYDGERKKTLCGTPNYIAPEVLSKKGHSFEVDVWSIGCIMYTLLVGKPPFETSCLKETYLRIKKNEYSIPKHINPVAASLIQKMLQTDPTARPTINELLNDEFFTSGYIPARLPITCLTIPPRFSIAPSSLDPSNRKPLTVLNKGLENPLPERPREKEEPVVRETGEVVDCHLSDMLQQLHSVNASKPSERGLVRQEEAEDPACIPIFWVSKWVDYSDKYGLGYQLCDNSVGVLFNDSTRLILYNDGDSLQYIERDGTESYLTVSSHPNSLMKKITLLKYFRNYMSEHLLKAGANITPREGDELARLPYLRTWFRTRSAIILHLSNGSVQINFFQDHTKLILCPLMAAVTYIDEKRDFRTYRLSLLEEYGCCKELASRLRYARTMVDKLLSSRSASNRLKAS
Sfp inh = Sfp phosphopantetheinyl transferase inhibition; Q9F4F7; Biochemical Sfp PPTase activity, qHTS; Potency, µM, without a hit: largest response in the series, negative = inhibition, usual class: inhibitors; hit rate 3.5% among 310,000; AID 1490;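 note: the enzyme is Sfp with the accession as filed and its product quenches rhodamine fluorescence; 0% = enzyme reaction without inhibitor and -100% = no enzyme wells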
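Compounds were incubated with enzyme (final 15 nM) for 15 min at room temperature before substrate addition started the reaction. Fluorescence at 525 nm excitation, 598 nm emission was recorded immediately and after 30 minutes.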
VDR inhibitor = vitamin D3 receptor (human) inhibition; VDR-SRC2-3 peptide fluorescence polarization, 2 h; P11473; hit rate 0.93% among 400,000; AID 504847; Potency, µM, without a hit: max response, negative = inhibition, most hits filed as inhibitors
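Measured by FP: displacement of SRC2-3 coactivator peptide from VDR by library compounds, following a two-hour ambient incubation.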
Tau fluor cs = counter-screen for tau fibril formation inhibitors. hit rate 0.93% among 280,000. Potency, µM (highest dose often 57.7 µM), for the others: at the top dose activity change, negative = decrease. tau K18 P301L Alexa594 fluorescence, heparin fibrillization; note: nearly all actives have a fitted effect of over 55% in size
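Human tau K18 P301L (15 uM unlabeled, 0.24 uM Alexa 594-labeled) in 100 mM sodium acetate pH 7 with 20 uM heparin, 6 hr at 37 C. ThT 30 uM added, 1 hr ambient; Alexa 594 FP and total fluorescence read at 555/632 nm.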
Tau fibril FP = blocks human tau fibril formation measured by polarization; K18 P301L tau heparin fibrillization, Alexa594 FP, 6 h; Potency, µM (titrated, usually from 57.7 µM), for inactives: top-dose activity, negative = inhibition, usual class: inhibitors; hit rate 0.39% among 280,000; AID 1468; note: nearly all actives have a fitted effect of over 55% in size
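Heparin (20 uM) drove fibril formation of recombinant tau K18 P301L, 15 uM unlabeled with 0.24 uM Alexa 594 label, for 6 hr at 37 C in 100 mM sodium acetate pH 7. Fluorescence polarization (555/632 nm) read 1 hr after 30 uM ThT.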
Tau ThT inhib = blocks human tau fibril formation measured by thioflavin T. P10636. recombinant tau K18 P301L, heparin-induced fibrillization, ThT fluorescence. Potency, µM (series often up to 57.4 µM), for the others: at the top dose activity, negative = inhibition, most hits filed as inhibitors. hit rate 2.1% among 270,000. AID 1460; note: nearly all actives have a fitted effect of over 55% in size
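Fibril formation assay: tau K18 P301L at 15 uM with trace Alexa 594 label, heparin inducer 20 uM, pH 7 sodium acetate buffer, 37 C for 6 hr; endpoint ThT signal.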
Numbers without * were called inactive; ? = inconclusive; . = no result shown; [ ] = dose if it differs, or a comment. Calls come from the whole dose curve; as a rule, active = well fitted curve in the direction sought with a large enough effect; inconclusive = small, poorly fitted or top-dose-only effect, or another doubt; inactive = no such curve, though single readings can be large; an effect the other way counts as inactive or inconclusive. Unless noted, % is set by controls: 0 for no effect and ±100 for the full control effect; potency is the fitted concentration of half-maximal effect.

SMILES | PLK1 PBD inh | Sfp inh | VDR inhibitor | Tau fluor cs | Tau fibril FP | Tau ThT inhib
CC(C)c1cc(Cn2c3ccccc3c(=O)n2C(C)Cn2cc(CCCC#N)nn2)on1 (stereo not given) | -4% | . | . | . | . | .
CCOC(=O)C(C)Sc1nc(=O)n2cc(C)ccc2n1 (stereo not given) | -2% | 15% | 5% | 6% | -4% | -1%
CSCSC1=C(C#N)C(c2ccc(Cl)cc2)C(C(C)=O)=C(C)N1 (stereo not given) | . | 10µM* | . | -27% | -3% | -12%
O/N=C/c1cc(Cl)ccc1OCc1ccccc1Cl | -24% | -6% | 1% | ? | ? | ?
CC(C)CCNC(=O)c1cccc(Nc2nc3ccccc3n3nnnc23)c1 | . | . | -13% | -12% | -5% | -4%
CCc1cccc(NC(=O)CCS(=O)(=O)c2ccc3c(c2)NC(=O)CO3)c1 | 27µM* | 17% | -10% | . | . | .
Cc1ccc(NC(=O)c2sc3nc4c(cc3c2N)CN(Cc2ccccc2)CC4)cc1 | . | . | 4% | -16% | 6% | ?
CCCCN(CCCC)S(=O)(=O)c1ccc2oc(C(=O)NCc3ccc(C)cc3)c(C)c2c1 | . | . | 5% | -13% | -7% | -3%
Cc1nc(N)sc1-c1csc(Nc2ccccc2)n1 | 27µM* | -10% | ? | 25µM*[quencher] | ? | 11µM*
c1coc(-c2nc3c4c5c(sc4ncn3n2)CCCC5)c1 | -6% | 7% | 4% | 4% | 4% | -1%
N#CC1c2ccccc2C=CN1C(=O)N(c1ccccc1)c1ccccc1 (stereo not given) | 4% | . | 71µM* | . | . | .
CCNC(=O)COc1ccc(/C=C2\COc3ccccc3C2=O)cc1OC | -22% | -4% | 35µM* | . | . | .
O=C(Nc1cccnc1)Nc1cc(Cl)cc(Cl)c1 | 0% | ? | -3% | ? | 25µM* | ?
Cc1c(CCOC(=O)CC23CC4CC(CC(C4)C2)C3)sc[n+]1CC(=O)c1ccccc1 | 5% | 79µM* | -13% | 2% | 10% | ?
Cc1ccc(S(=O)(=O)N2CCCCC2)cc1NC(=O)c1ccccc1Cl | -9% | . | 3% | . | . | .
CCCCC[C@@H]1C=C(C(=O)O)[C@H](c2ccc(CC)cc2)N1S(=O)(=O)c1ccc(C)cc1 | 27µM* | . | -6% | . | . | .
COC(=O)c1ccccc1CSc1nsc(C)c1C#N | 13µM* | 50µM* | -25% | . | . | .
O=C(Nc1cccc(Br)c1)Nc1nc2c(s1)CCCCCC2 | . | . | -7% | 3.5µM*[quencher] | ? | -8%
CCCCCCn1c(=O)n2n(c1=O)[C@@H]1CN(S(=O)(=O)c3ccc(C)cc3)C[C@]1(O)[C@@H](OC(=O)Nc1c(C)noc1C)C2 | -21% | . | . | . | . | .
COc1ccc(-c2n[nH]c(=S)n2N)c(OC)c1 | 8.4µM* | 35µM* | 0% | 9% | 4% | 5%
COC(=O)C1=C(C)NC(=O)NC1c1ccc(-c2ccc(Cl)cc2)o1 (stereo not given) | -8% | -7% | -15% | -7% | -10% | -6%
CC1CC1C(=O)Nc1nc(-c2cccs2)c(-c2cccs2)s1 (stereo not given) | -1% | 50µM* | -13% | ? | 5% | ?
Cc1ccc(CNC(=O)c2cc(NS(=O)(=O)c3ccc(C)cc3)ccn2)cc1 | . | . | 6% | -16% | -1% | -12%
O=C(O)CCCn1cc(NC(=O)c2cc(F)c(F)cc2Cl)cn1 | 8.4µM* | -8% | ? | 12% | -6% | 18%
O=C(CC(C(=O)O)P(=O)(c1ccccc1)c1ccccc1)c1ccc(Br)cc1 (stereo not given) | -5% | -13% | 2% | -4% | 3% | -6%
C/C1=C2/[N-]C(C(CC(N)=O)[C@@]2(C)CCC(=O)NCC(C)OP(=O)([O-])O[C@H]2[C@@H](O)[C@@H](n3cnc4cc(C)c(C)cc43)O[C@@H]2CO)[C@]2(C)N=C(/C(C)=C3N=C(/C=C4N=C1C(CCC(N)=O)C\4(C)C)[C@@H](CCC(N)=O)[C@]\3(C)CC(N)=O)[C@@H](CCC(N)=O)[C@]2(C)CC(N)=O.CC(=O)O.[Co] (stereo not given in full) | . | -21% | 10µM* | . | . | .
